In PubChem BioAssay:

The compounds below were run on Lefty1 (assay: Lefty1 binders on small-molecule microarrays, primary screen, biochemical, small-molecule microarray, 635/667 nm fluorescence (AID 1139)). Settings: small-molecule microarray binding, fluorescence 635/667; higher = more signal.
Work on `C=CC[C@@H]1C=C[C@H](ON=C2c3cc(OC)ccc3O[C@H](c3cccc(OC)c3)[C@H]2O)[C@@H](CO)O1` yielded a composite z-score of 0.873.
`COCCOC(=O)N1C(=O)[C@@]2(c3cc(C#CCNC(N)=O)ccc31)[C@H](c1ccc(O)cc1)N1[C@H](c3ccccc3)[C@H](c3ccccc3)OC(=O)[C@H]1[C@@H]2C(=O)N1CCCCCCC1` gave a composite z-score of 1.05.
Work on `CC(C)(C)N1C(=O)[C@H]2[C@H]3[C@H](O)[C@H](O)CC(=NOCc4ccccc4)[C@@H]3CC[C@H]2C1=O` yielded a composite z-score of 0.744.
For `O=C1C[C@]2(c3ccc([N+](=O)[O-])cc3)C(=O)N(CCN3CCOCC3)c3cc(CO)ccc3[C@H]2N1CC12CC3CC(CC(C3)C1)C2`, the composite z-score was -0.424.
For `CC[C@@H](c1ccccc1)n1c(=O)n2n(c1=O)[C@H]1[C@H](O)[C@@H]3O[C@@H]3C(=NOCC(C)C)[C@H]1CC2`, the composite z-score was 0.542.
Work on `O=C1[C@H]2[C@H]3[C@H](O)[C@H](O)CC(=NO[C@@H]4O[C@H](CO)[C@@H](O)[C@H](O)[C@H]4O)[C@@H]3CC[C@H]2C(=O)N1Cc1ccc2c(c1)OCO2` yielded a composite z-score of 0.716.
With `CC(C)=C1C(=O)C(c2ccccc2)=C2CN3C(=O)N(CCc4ccccc4)C(=O)[C@]3(Cc3ccc(F)cc3)[C@H]21` the composite z-score was -1.2.
For `CO[C@@H]1COC(=O)CCC[C@@H](C)[C@H](OC)COC(=O)[C@H](Cc2ccccc2)NC(=O)CC=C[C@H]1C`, the composite z-score was 0.978.
`Cc1ccc(F)cc1S(=O)(=O)N[C@@H]1CCN(Cc2ccc(CC(C)C)cc2)C1` showed a composite z-score of 0.163.
For `CC(C)[Si]1(C(C)C)O[C@@H](c2ccccc2)c2cc(C3CC3)nc(-c3ccccc3)c21`, the composite z-score was -0.198.
With `COC(=O)[C@@]1(Cc2ccc(F)cc2)[C@H]2c3cc(C(=O)N(C)C)n(Cc4ccc(OC)c(OC)c4)c3C[C@H]2CN1C(=O)c1ccccc1` the composite z-score was -0.614.
With `CCOC(=O)CCN1C(=O)[C@H]2[C@H]3[C@H](O)C=CC(=O)[C@@H]3CC[C@H]2C1=O` the composite z-score was 0.345.
With `C[C@H](c1ccccc1)N1C(=O)[C@H]2[C@@H]3C(=CC[C@H]2C1=O)C(=O)[C@H]1O[C@H]1[C@H]3O` the composite z-score was 0.708.
`CS(=O)(=O)CCOC(=O)C1=CC(CCCO)=CC(c2cccs2)N(Cc2cccc(OC(F)(F)F)c2)C=C1C(=O)OCCS(C)(=O)=O` (configuration not stated) gave a composite z-score of 0.578.
`O=C1[C@H]2[C@H]3[C@H](O)[C@H](O)CC(=NO[C@@H]4O[C@H](CO)[C@@H](O)[C@H](O)[C@H]4O)[C@H]3CC[C@H]2C(=O)N1Cc1ccc2c(c1)OCO2` was tested, and the composite z-score was 0.515.
For `Cc1cc2c(nc1C)CCCN2CC(C)ON=C1[C@H]2CCn3c(=O)n(-c4ccccc4)c(=O)n3[C@H]2[C@H](O)[C@@H]2O[C@H]12` (some centres not stated), the composite z-score was 0.703.
`Cc1cc(C)c(-c2cc([C@H](C)ON=C3[C@H]4CCn5c(=O)n(-c6ccccc6)c(=O)n5[C@H]4[C@H](O)[C@@H]4O[C@H]34)on2)c(C)c1` was tested, and the composite z-score was 0.652.
`COc1ccc([Si](C)(C)[C@@H]2[C@@H](CCO)O[C@]3(C(=O)N(Cc4ccc(NC(C)=O)cc4)c4ccccc43)[C@H]2C)cc1` gave a composite z-score of 0.727.
In the case of `c1ccc(C2NCCc3c2[nH]c2ccccc32)cc1` (configuration not stated), the composite z-score is reported as 0.588.
Work on `CC(=O)C[C@H](O)[C@@H](NC(=O)OC(C)(C)C)C(C)C` yielded a composite z-score of 0.304.
In the case of `CO[C@H]1O[C@H](CO)[C@@H](OC(=O)Nc2ccc(C#N)cc2)[C@H](OC(=O)c2cc3ccccc3[nH]2)[C@H]1OC(=O)c1cc2ccccc2[nH]1`, the composite z-score is reported as 0.421.
In the case of `CO[C@@H]1COC(=O)[C@@H]2CCCN2C(=O)[C@@H](C)COC(=O)[C@H](COCc2ccccc2)NC(=O)CC=C[C@H]1C`, the composite z-score is reported as 0.698.
Compound `COc1ccc(O[C@H]2C=C[C@@H](c3ccccc3)O[C@@H]2COC(=O)CCC(C)=NO[C@H](C)c2cn([C@@H]3COC[C@H]3O)nn2)cc1` has a composite z-score of 0.701.
Work on `CC(CCC(=O)OC[C@H]1O[C@H](C#Cc2ccccc2)C=C[C@@H]1Oc1ccc(C)cc1)=NO[C@@H](C)c1cn([C@H](CO)Cc2ccccc2)nn1` yielded a composite z-score of 0.393.
`CO[C@H]1COC(=O)[C@H](C)COC(=O)CC=C[C@@H](C)[C@H](OC)COC(=O)CC=C[C@@H]1C` showed a composite z-score of 1.15.
Work on `CCc1cccc(NC(=O)O[C@H]2[C@H](OC(=O)Nc3ccc4c(c3)OCO4)[C@@H](OC(=O)Nc3ccc4c(c3)OCO4)[C@@H](OC)O[C@@H]2CO)c1` yielded a composite z-score of 1.36.
For `CCOC(=O)C[C@H]1[C@H](OC(=O)c2cc3ccccc3oc2=O)[C@@H](NC(=O)c2ccc3ccccc3n2)c2cc(OCCCO)ccc2N1C(=O)c1ccccc1`, the composite z-score was 0.606.
